Data as given in PubChem BioAssay (EPA / NIEHS).
Values joined by “and” are separate entries in the source; they are usually repeats but may differ in a detail not shown here. Equal entries are not always repeated. Results filed as inconclusive are left out. The source holds several records for some structures; these can differ, active in one and inactive in another. Active and inactive are the calls of the source. Rule for the calls, unless noted: active = hit-call score of the fitted dose curve at least 0.9, where 1 is the maximum; inconclusive = response in the unintended direction; inactive = score below 0.9.

Assays:
[1] = ATG_TCF_b_cat_CIS: Attagene CIS-FACTORIAL HepG2 Assay for human T-Cell-Factor with beta-catenin (TCF/b-cat) (AID 2282965; active = hit-call score of the fitted dose curve at least 0.9, where 1 is the maximum; inactive = score below 0.9); details: HepG2 TCF/beta-catenin cis-reporter transcription, actives raise or lower the signal
Procedure, shortened: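 HepG2, transient MRTU transfection, cis-element-driven reporters (endogenous TFs). 24 h compound exposure. Readout: reporter mRNA by RT-PCR + 6-FAM primer extension, HpaI digest, capillary electrophoresis. Gain/loss fit vs DMSO baseline.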

[2] = ATG_TAL_CIS: Attagene CIS-FACTORIAL HepG2 Assay for human TAL Basal Promoter (AID 2282966; active = hit-call score of the fitted dose curve at least 0.9, where 1 is the maximum; inactive = score below 0.9;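 note: background control endpoint measuring basal TAL promoter reporter mRNA not a specific factor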); details: HepG2 Attagene cis-factorial TAL promoter reporter; actives raise or lower the signal
Procedure, shortened: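 RT-PCR plus capillary electrophoresis quantifies reporter mRNA induction in transiently transfected HepG2 cells after 24 h chemical treatment. DMSO serves as negative control and baseline for bidirectional fitting.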

[3] = ATG_TGFb_CIS: Attagene CIS-FACTORIAL HepG2 Assay for human Transforming Growth Factor (TGF) (AID 2282967; active = hit-call score of the fitted dose curve at least 0.9, where 1 is the maximum; inactive = score below 0.9); details: HepG2 Attagene CIS TGFb reporter, mRNA transcription; actives raise or lower the signal
Procedure, shortened: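 HepG2 cells transiently transfected with cis-promoter-driven multiplexed reporter units; 24 h compound exposure. Reporter mRNA measured by RT-PCR, 6-FAM labeling, HpaI digestion and capillary electrophoresis; bidirectional fit versus DMSO baseline.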

[4] = ATG_VDRE_CIS: Attagene CIS-FACTORIAL HepG2 Assay for human Vitamin D Receptor Element (VDRE) (AID 2282968; active = hit-call score of the fitted dose curve at least 0.9, where 1 is the maximum; inactive = score below 0.9); details: HepG2 VDRE cis-reporter transcription, actives raise or lower the signal
Procedure, shortened: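 Cell-based multiplexed reporter format in human liver HepG2 cells, 24 h post-dose. Fluorescence from capillary electrophoresis of reporter cDNA gives the signal, with DMSO as negative control and baseline.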

[5] = biological target: Nuclear receptor subfamily 1 group I member 3 (Homo sapiens) (UniProt Q14994); assay: ATG_CAR_TRANS: Attagene TRANS-FACTORIAL HepG2 Assay for human Constitutive Androstane Receptor (CAR) (AID 2282969); details: HepG2 Attagene TRANS-FACTORIAL CAR reporter;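 note: activators raise reporter mRNA above DMSO so AC50 marks induction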
Nuclear receptor subfamily 1 group I member 3 (Homo sapiens), sequence (Q14994 whole entry, looked up, the tested form may be a part): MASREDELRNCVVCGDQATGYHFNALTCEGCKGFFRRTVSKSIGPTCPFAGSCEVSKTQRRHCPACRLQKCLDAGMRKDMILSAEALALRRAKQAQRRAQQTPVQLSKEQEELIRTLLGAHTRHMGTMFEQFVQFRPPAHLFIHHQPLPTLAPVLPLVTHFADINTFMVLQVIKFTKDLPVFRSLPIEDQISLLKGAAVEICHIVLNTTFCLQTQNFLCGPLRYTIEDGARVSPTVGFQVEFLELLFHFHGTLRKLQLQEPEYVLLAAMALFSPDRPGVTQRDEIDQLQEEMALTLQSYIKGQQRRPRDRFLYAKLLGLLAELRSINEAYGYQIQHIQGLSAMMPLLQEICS
Procedure, shortened: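 HepG2 cells transiently transfected with GAL4-UAS reporter units; TRANS format reads activity of exogenous chimeric NR-Gal4 protein. After 24 h dosing, reporter mRNA quantified by RT-PCR, 6-FAM labelling and capillary electrophoresis; gain of signal fitted against DMSO.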

[6] = biological target: Estrogen receptor (Homo sapiens) (UniProt P03372); assay: ATG_ERa_TRANS: Attagene TRANS-FACTORIAL HepG2 Assay for human Estrogen Receptor alpha (ERa) (AID 2282970); details: HepG2 Attagene TRANS ERa GAL4 reporter, mRNA
Estrogen receptor (Homo sapiens), sequence (P03372 whole entry, looked up, the tested form may be a part): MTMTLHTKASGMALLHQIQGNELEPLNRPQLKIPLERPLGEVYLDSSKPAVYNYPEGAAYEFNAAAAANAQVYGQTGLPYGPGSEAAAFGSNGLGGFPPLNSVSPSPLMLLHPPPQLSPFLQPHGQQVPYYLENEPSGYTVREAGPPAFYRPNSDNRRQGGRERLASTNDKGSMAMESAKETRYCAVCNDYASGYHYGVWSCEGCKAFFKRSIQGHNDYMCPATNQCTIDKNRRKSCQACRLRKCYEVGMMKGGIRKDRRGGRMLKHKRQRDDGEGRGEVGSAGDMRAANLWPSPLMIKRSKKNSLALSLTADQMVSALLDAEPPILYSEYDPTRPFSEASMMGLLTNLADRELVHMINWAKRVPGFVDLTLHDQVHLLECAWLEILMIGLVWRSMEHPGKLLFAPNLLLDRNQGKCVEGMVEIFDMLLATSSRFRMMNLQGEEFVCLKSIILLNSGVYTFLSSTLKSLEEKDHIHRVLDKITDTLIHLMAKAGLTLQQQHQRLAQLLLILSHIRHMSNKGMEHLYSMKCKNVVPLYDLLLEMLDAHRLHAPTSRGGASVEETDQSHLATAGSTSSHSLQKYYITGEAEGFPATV
Procedure, shortened: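 Cells: HepG2, transiently transfected. Construct: GAL4-UAS reporter units regulated by exogenous NR-Gal4 chimeras. Time: 24 h. Detection: reporter mRNA by RT-PCR, capillary electrophoresis, fluorescence. Baseline: DMSO, upward fitting.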

[7] = biological target: Steroid hormone receptor ERR1 (Homo sapiens) (UniProt P11474); assay: ATG_ERRa_TRANS: Attagene TRANS-FACTORIAL HepG2 Assay for human Estrogen-Related Receptor alpha (ERRa) (AID 2282971); details: HepG2 Attagene TRANS reporter, ERRa transactivation
Steroid hormone receptor ERR1 (Homo sapiens), sequence (P11474 whole entry, looked up, the tested form may be a part): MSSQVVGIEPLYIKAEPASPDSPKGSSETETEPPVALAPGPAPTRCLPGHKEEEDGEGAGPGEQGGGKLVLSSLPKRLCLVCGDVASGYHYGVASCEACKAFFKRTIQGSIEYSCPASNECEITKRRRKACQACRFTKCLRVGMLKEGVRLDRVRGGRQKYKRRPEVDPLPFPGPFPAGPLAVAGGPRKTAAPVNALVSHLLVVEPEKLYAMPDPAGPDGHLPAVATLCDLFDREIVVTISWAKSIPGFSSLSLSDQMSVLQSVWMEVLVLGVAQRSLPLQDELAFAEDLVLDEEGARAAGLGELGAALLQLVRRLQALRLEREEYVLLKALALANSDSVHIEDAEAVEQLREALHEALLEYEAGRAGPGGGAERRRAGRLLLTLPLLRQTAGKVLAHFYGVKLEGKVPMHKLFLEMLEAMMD
Procedure, shortened: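 Reporter transcripts from ERRa-Gal4 chimera activity measured in transiently transfected human HepG2 cells 24 hours after dosing, using RT-PCR with 6-FAM primer extension, HpaI digestion and capillary electrophoresis; DMSO is baseline.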

[8] = biological target: X-box-binding protein 1 (Homo sapiens) (UniProt P17861); assay: ATG_Xbp1_CIS: Attagene CIS-FACTORIAL HepG2 Assay for human X-box Binding Protein 1 (XBP1) (AID 2282972; active = hit-call score of the fitted dose curve at least 0.9, where 1 is the maximum; inactive = score below 0.9); details: HepG2 XBP1 cis-element reporter, Attagene multiplex; actives raise or lower the signal
X-box-binding protein 1 (Homo sapiens), sequence (P17861 whole entry, looked up, the tested form may be a part): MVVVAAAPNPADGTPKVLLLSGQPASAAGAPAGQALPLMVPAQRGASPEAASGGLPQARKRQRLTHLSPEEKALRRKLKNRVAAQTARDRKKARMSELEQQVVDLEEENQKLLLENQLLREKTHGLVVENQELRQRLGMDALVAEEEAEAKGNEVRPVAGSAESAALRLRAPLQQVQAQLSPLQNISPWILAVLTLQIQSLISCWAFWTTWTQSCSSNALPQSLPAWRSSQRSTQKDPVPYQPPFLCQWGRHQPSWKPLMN
Procedure, shortened: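 Fluorescence-labelled cDNA fragments from reporter transcripts, separated by capillary electrophoresis, give the signal. Source: HepG2 cells transfected with promoter-driven reporter units, harvested 24 h post-dose. DMSO served as reference for bidirectional curve fitting.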

[9] = ATG_M_19_TRANS: Attagene TRANS-FACTORIAL HepG2 Assay for M19 Transcription Factor (Internal Marker) (AID 2282974); details: HepG2 Attagene TRANS-FACTORIAL M19 internal marker reporter
Procedure, shortened: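 After transfection of HepG2 with GAL4-UAS-driven reporter constructs, cells are dosed for 24 h. Total RNA is reverse-transcribed, reporter sequences PCR-amplified and labelled, then HpaI-digested and sized by capillary electrophoresis.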

[10] = ATG_GAL4_TRANS: Attagene TRANS-FACTORIAL HepG2 Assay for GAL4 (Internal Marker) (AID 2282976); details: HepG2 Attagene TRANS GAL4 internal marker reporter
Procedure, shortened: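 In transfected human HepG2 liver cells dosed 24 h, GAL4 reporter mRNA serves as a baseline marker. Detection by RT-PCR with fluorescent capillary electrophoresis, activity fitted upward relative to DMSO.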

[11] = biological target: Glucocorticoid receptor (Homo sapiens) (UniProt P04150); assay: ATG_GR_TRANS: Attagene TRANS-FACTORIAL HepG2 Assay for human Glucocorticoid Receptor (GR) (AID 2282978); details: HepG2 Attagene TRANS GR reporter, mRNA transcription;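 note: activators score as hits since higher reporter transcript over DMSO is fitted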
Glucocorticoid receptor (Homo sapiens), sequence (P04150 whole entry, looked up): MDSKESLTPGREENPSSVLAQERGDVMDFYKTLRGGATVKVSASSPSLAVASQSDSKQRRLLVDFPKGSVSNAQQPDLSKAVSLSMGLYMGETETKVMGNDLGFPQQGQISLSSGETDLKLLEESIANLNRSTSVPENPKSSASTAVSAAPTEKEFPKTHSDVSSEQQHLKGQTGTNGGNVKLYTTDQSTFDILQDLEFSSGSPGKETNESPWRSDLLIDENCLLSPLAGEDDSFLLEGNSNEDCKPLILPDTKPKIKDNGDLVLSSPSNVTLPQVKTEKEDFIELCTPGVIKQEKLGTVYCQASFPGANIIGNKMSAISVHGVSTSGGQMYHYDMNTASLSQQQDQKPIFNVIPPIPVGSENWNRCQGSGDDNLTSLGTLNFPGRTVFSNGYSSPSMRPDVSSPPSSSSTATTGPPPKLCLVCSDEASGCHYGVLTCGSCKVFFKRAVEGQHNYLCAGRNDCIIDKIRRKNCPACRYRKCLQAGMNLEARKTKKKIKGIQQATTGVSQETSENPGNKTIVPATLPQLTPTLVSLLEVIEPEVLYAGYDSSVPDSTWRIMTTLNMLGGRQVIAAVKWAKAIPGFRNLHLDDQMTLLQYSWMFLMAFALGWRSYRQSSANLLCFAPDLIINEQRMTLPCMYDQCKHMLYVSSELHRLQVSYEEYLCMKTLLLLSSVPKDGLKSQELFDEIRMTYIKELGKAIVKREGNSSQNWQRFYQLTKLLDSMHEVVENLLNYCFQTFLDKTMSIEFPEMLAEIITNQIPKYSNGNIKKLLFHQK
Procedure, shortened: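 Multiplexed TRANS reporter system, HepG2; 24 h exposure; RNA → oligo(dT) RT → reporter-specific PCR → 6-FAM primer extension → HpaI cut → CE fluorescence. Gain-of-signal vs DMSO.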

[12] = biological target: Bile acid receptor (Homo sapiens) (UniProt Q96RI1); assay: ATG_FXR_TRANS: Attagene TRANS-FACTORIAL HepG2 Assay for Farnesoid X Receptor (FXR) (AID 2282979); details: HepG2 Attagene TRANS FXR-GAL4 reporter transcription;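 note: hits raise reporter mRNA above DMSO so AC50 marks FXR activation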
Bile acid receptor (Homo sapiens), sequence (Q96RI1 whole entry, looked up, the tested form may be a part): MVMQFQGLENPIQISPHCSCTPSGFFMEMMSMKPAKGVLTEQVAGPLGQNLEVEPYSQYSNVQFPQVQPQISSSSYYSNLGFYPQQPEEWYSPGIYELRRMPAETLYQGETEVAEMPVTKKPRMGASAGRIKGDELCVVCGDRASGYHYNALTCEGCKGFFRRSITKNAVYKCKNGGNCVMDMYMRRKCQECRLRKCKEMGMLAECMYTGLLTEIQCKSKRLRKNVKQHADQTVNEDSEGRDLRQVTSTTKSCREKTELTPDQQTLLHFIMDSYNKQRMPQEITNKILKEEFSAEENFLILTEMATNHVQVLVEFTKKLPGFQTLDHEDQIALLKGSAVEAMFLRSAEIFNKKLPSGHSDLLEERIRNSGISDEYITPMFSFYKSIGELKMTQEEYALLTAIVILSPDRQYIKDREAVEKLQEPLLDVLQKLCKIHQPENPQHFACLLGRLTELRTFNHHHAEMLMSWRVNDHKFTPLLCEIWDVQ
Procedure, shortened: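 Reporter transcripts from transfected HepG2 cells were measured 24 h after dosing, using RT-PCR with capillary electrophoresis of 6-FAM-labelled fragments. The read-out reflects activity of exogenous FXR-Gal4 chimera on GAL4-UAS units, with induction relative to DMSO.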

[13] = biological target: Oxysterols receptor LXR-alpha (Homo sapiens) (UniProt Q13133); assay: ATG_LXRa_TRANS: Attagene TRANS-FACTORIAL HepG2 Assay for human Liver X Receptor alpha (LXRa) (AID 2282980); details: HepG2 Attagene TRANS reporter, LXRa transactivation
Oxysterols receptor LXR-alpha (Homo sapiens), sequence (Q13133 whole entry, looked up, the tested form may be a part): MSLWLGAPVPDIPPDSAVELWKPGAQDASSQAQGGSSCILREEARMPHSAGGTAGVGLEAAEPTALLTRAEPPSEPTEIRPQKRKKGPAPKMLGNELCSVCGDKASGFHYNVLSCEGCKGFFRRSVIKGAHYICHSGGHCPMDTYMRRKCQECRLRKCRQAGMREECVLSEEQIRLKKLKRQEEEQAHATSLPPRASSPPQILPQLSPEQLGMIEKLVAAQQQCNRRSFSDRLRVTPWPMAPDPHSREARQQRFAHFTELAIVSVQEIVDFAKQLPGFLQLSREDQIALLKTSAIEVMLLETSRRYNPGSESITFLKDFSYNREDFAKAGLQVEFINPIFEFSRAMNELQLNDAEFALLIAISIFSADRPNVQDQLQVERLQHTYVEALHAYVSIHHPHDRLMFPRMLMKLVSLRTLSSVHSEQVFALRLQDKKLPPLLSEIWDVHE
Procedure, shortened: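 Chemical-induced reporter mRNA measured by RT-PCR with fluorescent labelling and capillary electrophoresis after 24 h dosing of transiently transfected HepG2 cells expressing exogenous NR-Gal4 chimeras; increases scored against DMSO baseline.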

[14] = biological target: Oxysterols receptor LXR-beta (Homo sapiens) (UniProt P55055); assay: ATG_LXRb_TRANS: Attagene TRANS-FACTORIAL HepG2 Assay for human Liver X Receptor beta (LXRb) (AID 2282981); details: HepG2 Attagene TRANS GAL4-LXRb reporter, mRNA
Oxysterols receptor LXR-beta (Homo sapiens), sequence (P55055 whole entry, looked up, the tested form may be a part): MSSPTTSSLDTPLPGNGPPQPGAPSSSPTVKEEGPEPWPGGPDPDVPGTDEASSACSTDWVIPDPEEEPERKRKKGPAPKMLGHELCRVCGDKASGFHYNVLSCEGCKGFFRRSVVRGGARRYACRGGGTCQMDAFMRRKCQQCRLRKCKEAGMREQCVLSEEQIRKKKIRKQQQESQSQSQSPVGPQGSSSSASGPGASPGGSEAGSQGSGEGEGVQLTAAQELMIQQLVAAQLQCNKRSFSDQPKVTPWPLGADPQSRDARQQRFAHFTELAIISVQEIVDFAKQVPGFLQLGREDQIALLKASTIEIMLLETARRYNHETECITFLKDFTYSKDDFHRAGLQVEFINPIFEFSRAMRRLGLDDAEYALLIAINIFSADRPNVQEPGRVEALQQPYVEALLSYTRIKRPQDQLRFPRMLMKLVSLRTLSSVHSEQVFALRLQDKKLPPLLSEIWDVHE
Procedure, shortened: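 Gain-of-signal mRNA reporter endpoint, DMSO as negative control. Transiently transfected HepG2 cells carrying the NR-Gal4 chimera and GAL4-UAS reporter units were treated 24 h; transcripts quantified by RT-PCR and capillary electrophoresis fluorescence.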

[15] = ATG_M_06_TRANS: Attagene TRANS-FACTORIAL HepG2 Assay for M06 Transcription Factor (Internal Marker) (AID 2282983); details: HepG2 Attagene TRANS M06 internal marker reporter
Procedure, shortened: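 Cells: HepG2, transient multi-reporter transfection. Exposure: 24 h. Detection: RT-PCR, 6-FAM labelling, HpaI digestion (2 h, 37 °C), capillary electrophoresis. Baseline: DMSO.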

[16] = ATG_M_32_TRANS: Attagene TRANS-FACTORIAL HepG2 Assay for M32 Transcription Factor (Internal Marker) (AID 2282984); details: HepG2 Attagene TRANS M32 internal marker reporter;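 note: transcript level of a background control reporter unit measured by RT-PCR and capillary electrophoresis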
Procedure, shortened: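 Capillary electrophoresis of 6-FAM-labelled reporter fragments gives the signal; data fitted for gain over DMSO negative control. Source: HepG2 cells bearing transient multiple reporter transcription units, 24 h exposure.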

[17] = biological target: Nuclear receptor subfamily 4 group A member 2 (Homo sapiens) (UniProt P43354); assay: ATG_NURR1_TRANS: Attagene TRANS-FACTORIAL HepG2 Assay for human Nuclear Receptor Related Protein 1 (NURR1) (AID 2282985); details: HepG2 Attagene TRANS reporter, mRNA readout
Procedure, shortened: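 HepG2 / transient MRTU transfection / 24 h compound exposure / RT-PCR + CE fluorescence of reporter mRNA / gain-of-signal vs DMSO.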

[18] = biological target: Hepatocyte nuclear factor 4-alpha (Homo sapiens) (UniProt P41235); assay: ATG_HNF4a_TRANS: Attagene TRANS-FACTORIAL HepG2 Assay for human Hepatocyte Nuclear Factor 4 alpha (HNF4a) (AID 2282982); details: HepG2 HNF4a transactivation reporter, mRNA readout
Hepatocyte nuclear factor 4-alpha (Homo sapiens), sequence (P41235 whole entry, looked up, the tested form may be a part): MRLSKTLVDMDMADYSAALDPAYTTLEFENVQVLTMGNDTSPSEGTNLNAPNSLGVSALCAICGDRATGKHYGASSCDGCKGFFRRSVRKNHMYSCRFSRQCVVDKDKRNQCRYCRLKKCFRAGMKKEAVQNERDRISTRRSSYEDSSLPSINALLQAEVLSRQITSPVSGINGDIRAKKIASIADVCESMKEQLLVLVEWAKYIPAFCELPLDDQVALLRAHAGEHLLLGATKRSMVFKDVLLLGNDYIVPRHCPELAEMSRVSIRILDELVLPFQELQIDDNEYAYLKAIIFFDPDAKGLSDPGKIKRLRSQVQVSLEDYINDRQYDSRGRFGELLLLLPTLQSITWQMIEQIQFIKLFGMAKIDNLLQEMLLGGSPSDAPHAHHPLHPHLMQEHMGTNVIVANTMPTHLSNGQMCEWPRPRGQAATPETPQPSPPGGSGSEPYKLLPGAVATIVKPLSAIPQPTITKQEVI
Procedure, shortened: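 Gain-of-signal mRNA induction, relative to DMSO vehicle, was read after 24 h compound treatment of HepG2 cells bearing transfected GAL4-UAS reporters. Detection used RT-PCR, 6-FAM primer extension and capillary electrophoresis.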

[19] = biological target: Estrogen-related receptor gamma (Homo sapiens) (UniProt P62508); assay: ATG_ERRg_TRANS: Attagene TRANS-FACTORIAL HepG2 Assay for human Estrogen-Related Receptor gamma (ERRg) (AID 2282977); details: HepG2 Attagene TRANS reporter, ERRg transactivation;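 note: hits increase reporter signal over DMSO so potencies reflect activators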
Procedure, shortened: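 HepG2 cells transiently transfected with multiplexed GAL4-UAS reporter units and chimeric NR-Gal4 constructs were exposed to test chemicals for 24 h. Reporter mRNA was measured by RT-PCR, 6-FAM primer extension, HpaI digestion and capillary electrophoresis; gain-of-signal versus DMSO.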

[20] = biological target: Transcriptional activator Myb (Homo sapiens) (UniProt P10242); assay: ATG_Myb_CIS: Attagene CIS-FACTORIAL HepG2 Assay for human Myeloblastosis (Myb) Proto-Oncogene Transcription Factor (AID 2282986; active = hit-call score of the fitted dose curve at least 0.9, where 1 is the maximum; inactive = score below 0.9); details: HepG2 Attagene CIS-FACTORIAL Myb reporter transcription; actives raise or lower the signal
Transcriptional activator Myb (Homo sapiens), sequence (P10242 whole entry, looked up): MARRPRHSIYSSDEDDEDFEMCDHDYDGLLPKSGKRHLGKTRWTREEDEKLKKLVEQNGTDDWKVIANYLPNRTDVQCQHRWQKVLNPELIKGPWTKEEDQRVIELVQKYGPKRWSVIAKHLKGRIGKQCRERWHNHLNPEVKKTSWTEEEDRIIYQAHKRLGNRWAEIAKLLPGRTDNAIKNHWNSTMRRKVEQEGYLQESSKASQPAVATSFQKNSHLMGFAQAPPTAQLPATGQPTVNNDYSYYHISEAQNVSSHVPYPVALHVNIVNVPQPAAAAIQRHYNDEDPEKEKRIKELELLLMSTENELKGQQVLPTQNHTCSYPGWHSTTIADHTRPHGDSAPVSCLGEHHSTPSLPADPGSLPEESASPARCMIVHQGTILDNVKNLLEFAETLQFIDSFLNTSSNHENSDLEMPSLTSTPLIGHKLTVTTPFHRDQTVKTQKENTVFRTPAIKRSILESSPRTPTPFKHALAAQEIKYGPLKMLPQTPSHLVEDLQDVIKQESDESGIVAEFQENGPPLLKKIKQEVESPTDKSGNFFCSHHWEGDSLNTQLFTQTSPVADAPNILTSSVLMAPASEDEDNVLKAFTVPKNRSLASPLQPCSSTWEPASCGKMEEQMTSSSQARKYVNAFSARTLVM
Procedure, shortened: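 Endogenous transcription factor activity at a Myb-responsive cis element is reported in human liver HepG2 cells after 24 h chemical treatment. Reporter mRNA is detected by RT-PCR and capillary electrophoresis fluorescence, with DMSO as baseline.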

Measured: AC50

OCCCC(F)(F)C(F)(F)C(F)(F)F
inactive: [1] | [2] | [3] | [4] | [5] | [6] | [7] | [8] | [9] | [10] | [11] | [12] | [13] | [14] | [15] | [16] | [17]

O=C(O)C(F)(F)C(F)(F)F
inactive: [1] | [2] | [3] | [4] | [5] | [6] | [7] | [8] | [9] | [10] | [11] | [12] | [13] | [14] | [18] | [15] | [16]

FC(F)(F)C(F)(F)C(F)(F)C(F)(F)C(F)(F)C(F)(F)CC1CO1 (centres undefined)
inactive: [1] | [2] | [3] | [4] | [5] | [6] | [7] | [8] | [9] | [10] | [11] | [12] | [13] | [16]

CC/C=C\CCOC(=O)c1ccccc1
inactive: [1] | [2] | [3] | [4] | [5] | [6] | [7] | [8] | [9] | [10] | [19] | [11] | [13] | [14] | [18] | [16] | [17]

O=S(=O)(O)C(F)(F)C(F)(F)C(F)(F)C(F)(F)C(F)(F)C(F)(F)C(F)(F)F
inactive: [1] | [2] | [4] | [5] | [7] | [8] | [9] | [10] | [11] | [12] | [13] | [15] | [16]
active: [1] 78.9 µM | [3] 148 µM and 81.5 µM | [6] 43.3 µM and 58.7 µM

O=C(O)C(F)(F)C(F)(F)C(F)(F)C(F)(F)C(F)(F)C(F)(F)C(F)(F)C(F)(F)Cl
inactive: [2] | [9] | [11] | [12] | [13] | [14] | [18] | [15] | [16] | [17] | [20]
active: [1] 50 µM | [2] 50 µM | [3] 74.7 µM and 82.8 µM | [4] 49.3 µM and 67.4 µM | [6] 27.2 µM and 31.4 µM | [8] 58.7 µM and 50 µM | [12] 82.3 µM | [17] 31.2 µM

CC(CCl)OP(=O)(OC(C)CCl)OC(C)CCl (centres undefined)
inactive: [1] | [2] | [3] | [4] | [5] | [6] | [7] | [8] | [9] | [11] | [12] | [13] | [15] | [17]

O=P(O)(O)OCCC(F)(F)C(F)(F)C(F)(F)C(F)(F)C(F)(F)C(F)(F)F
inactive: [1] | [2] | [4] | [5] | [7] | [8] | [9] | [10] | [12] | [14] | [15] | [16] | [20]
active: [3] 70.1 µM | [6] 10.4 µM
